# Screens from PubChem.
# HT1080 IDH1KD tx: toxicity to HT-1080 IDH1 knockdown cells (counter line); HT-1080 IDH1 knockdown viability, ATP luminescence, 48 h; Potency, µM (series often up to 46.1 µM), without a hit: top-dose activity, negative = toxicity, hits mostly cytotoxic; 360,000 tested, 2% active; AID 686971;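 further: potency means the concentration at half of the fitted maximal effect; 0% = DMSO wells and -100% = cell-free medium wells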
#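 Knockdown cells (IDH1KD HT-1080) received compounds 2 h after plating at 750 cells/well and were kept 48 h at 37 °C in 5% FBS RPMI. A CellTiter-Glo luminescence read gave % activity for curve fitting.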
# TDP1 cell noCPT: qHTS for Inhibitors of human tyrosyl-DNA phosphodiesterase 1 (TDP1): qHTS in cells in absence of CPT; Potency, µM (doses to about 46.2 µM), inactives show top-dose activity change, negative = growth inhibition, usual class: inhibitors; 420,000 tested, 15% active; DT40 Tdp1-/- hTDP1 cells, no CPT, ATP luminescence, 48 h; AID 686978, 2013; further: potency means the concentration at half of the fitted maximal effect; nearly all actives have a fitted effect of over 55% in size
#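 Stably hTDP1-transfected Tdp1-null chicken DT40 cells were treated with library compounds minus camptothecin and grown for at least 48 hr at 37 °C, after which cellular ATP was quantified by luminescence.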
# HT1080NT lethal: kills 2HG-producing HT-1080-NT fibrosarcoma cells. 360,000 tested, 1.6% active. Potency, µM (doses to about 46.1 µM), for inactives: at the top dose activity, negative = less viability, usual class: cytotoxic. HT-1080-NT fibrosarcoma viability, CellTiter-Glo ATP luminescence, 48 h;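 further: NT is the 2HG producing partner of a matched IDH1 knockdown line; potency means the concentration at half of the fitted maximal effect; 0% = DMSO-treated cells and -100% = media-only wells without cells; nearly all actives have a fitted effect of over 55% in size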
#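 750 cells/well, RPMI + 5% FBS; 2 h settle, compound pin-transfer, 48 h at 37 degrees C. CellTiter-Glo 10 min RT, luminescence. Normalized to DMSO and media-only wells.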
# TDP1 cell CPT: DT40-hTDP1 cell growth loss with CPT; chicken DT40 Tdp1-/-;hTDP1 cells + 20 nM CPT, ATP luminescence, 48 h; Potency, µM (top dose mostly 46.2 µM), without a hit: at the highest dose activity change, negative = growth inhibition, most hits filed as inhibitors; 420,000 tested, 12% active; AID 686979; further: potency means the concentration at half of the fitted maximal effect; nearly all actives have a fitted effect of over 55% in size
#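 Chicken DT40 Tdp1-/- cells complemented with human TDP1, 400 cells/well, exposed to compounds plus 20 nM camptothecin for at least 48 h at 37 C; viability read as ATP content by CellTiter-Glo luminescence.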
# IL-1B inflam inh: inflammasome signaling inhibition, IL-1 beta readout. THP-1 LPS/ATP IL-1B secretion, AlphaLISA, 16 h; stronger effect = lower value. activity change, % at 57.5 µM. 360,000 tested, 4.7% active. AID 743279; in the data active means activity change below about -50%; inconclusive means mostly about -30% to -49%
#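 THP-1 cells pretreated 1 hr with compounds (up to 57.5 uM final), then stimulated with LPS (250 ng/mL final) plus ATP (1.25 mM final); secreted IL-1B measured by AlphaLISA after 16 hr, decreased signal indicating inhibition.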
# Active calls of the source: *; ? = inconclusive; / = no result given; [ ] = another dose, or the depositor's remark. This is a sample that favours compounds with a hit; in the whole collection about 19% have one here. Unless noted, the call rests on the fitted dose curve; in most records, active means well fitted curve in the direction sought with a large enough effect; inconclusive means small, poorly fitted or top-dose-only effect, or another doubt; inactive means no such curve, though single readings can be large; an effect the other way counts as inactive or inconclusive. Unless noted, on the % scale 0 is the no-effect control and ±100 the full control effect.
SMILES,HT1080 IDH1KD tx,TDP1 cell noCPT,HT1080NT lethal,TDP1 cell CPT,IL-1B inflam inh
CCOc1ccccc1CNC(=O)c1cc2oc3ccccc3c2n1CC,?,18µM*,-28%,26µM*,?
Cc1ccc(C(=O)Nc2ccccc2Oc2ccccc2)o1,1%,14%,8%,-23%,19
COc1ccc(NC(=O)Cn2c(SCc3c(F)cccc3Cl)nc3ccncc32)cc1OC,/,-20%,/,-26%,/
CN(C)C(=O)c1cccc(-c2cc(NC=O)c3ncc(-c4ccc(F)c(Cl)c4)n3c2)c1,?,23µM*,?,16µM*,60
CCOc1ccc(N(C(=O)Cn2nnc3ccccc32)C(C(=O)NCc2ccccc2)c2ccc(OC)cc2)cc1 (centres undefined),/,-21%,/,-28%,/
CCN(CC)c1ccc(C(=C2C=CC(=[N+](CC)CC)C=C2)c2ccccc2)cc1,1µM*,0.15µM*,2.6µM*,0.16µM*,-120*
O=C(N/N=C/c1cccc([N+](=O)[O-])c1)c1cccc2cc[nH]c12,-4%,-26%,-9%,-12%,11
CC[n+]1c(C)n(C)c2cc(S(=O)(=O)N(C)C)ccc21,0%,0%,-1%,15%,-1
CCC(CC)C(=O)N(C)c1c(C)nc2c(OCc3ccccc3OC)cccn12,18%,15µM*,?,?,25
COc1ccc(NC(=O)C2(C)Cc3c(-c4cccc(C(F)(F)F)c4)ccnc3O2)cc1OC (centres undefined),15µM*,21µM*,21µM*,16µM*,7
O=C(C1COc2ccccc2O1)N1CCN(c2nc3ccc([N+](=O)[O-])cc3s2)CC1 (centres undefined),11%,23µM*,1%,?,-7
O=C(Nc1cccc(Cl)c1)NC1CC2CCC(C1)N2Cc1cccs1 (centres undefined),3%,26µM*,-7%,21µM*,-16
COc1ccc(OC)c(-c2csc(NC(=O)c3ccc(F)cc3)n2)c1,?,?,?,7.3µM*,-2
Nc1ncnc2c1ncn2C1C=C(CO)C(O)C1O (centres undefined),?,0.16µM*,?,0.037µM*,26
COc1cccc(NC(=O)CN(C)C(=O)c2ccccc2-c2nc3ccccc3s2)c1,-2%,23µM*,-5%,?,-2
NC(=O)c1cc2ccccc2oc1=NCc1ccccc1,-7%,-20%,-11%,-10%,-26
Cc1c(C(=O)Nc2nc3ccccc3[nH]2)oc2c(Cl)cccc12,-19%,16µM*,-17%,?,51
Cn1c(=O)c2c(-c3ccc(Cl)cc3)n(CCc3ccccc3)cc2n(C)c1=O,/,23µM*,/,?,/
CC(=O)Nc1ccc(C(=O)Nc2cccc(-c3cnc4ccccc4n3)c2)cc1,25%,?,24%,-15%,20
Cc1cccc(C(=O)N2CCN(c3ccc([N+](=O)[O-])c(NCc4ccco4)c3)CC2)c1,-3%,21µM*,-8%,?,-8
CCOc1cccc2cc(C(=O)NCc3ccc(Cl)cc3)c(=N)oc12,0%,?,-12%,?,-65*
CC1=C(C(=O)N2CCOCC2)CC(CC(=O)NC2CCCC2)C(=O)N1Cc1ccc(F)cc1 (centres undefined),12%,-19%,1%,-11%,6
CCN(Cc1ccccc1)S(=O)(=O)c1cc(Br)cc2c1N(C(=O)C1CC1)CC2,/,8.2µM*,/,10µM*,/
Cc1nc(Nc2nc(CSc3ccc(Cl)cc3)cc(=O)[nH]2)nc2ccccc12,12%,?,18%,-25%,9
COc1ccc(S(=O)(=O)N(C)C)cc1NC(C)C(=O)Nc1cccc(C#N)c1 (centres undefined),0%,-7%,11%,-2%,6
SMILES,HT1080 IDH1KD tx,TDP1 cell noCPT,HT1080NT lethal,TDP1 cell CPT,IL-1B inflam inh
COc1ccccc1C(=O)N[C@@H]1c2ccccc2C2(CCN(Cc3cccnc3)CC2)[C@H]1O,/,?,/,6%[9.04 µM],/
CCc1nc(Sc2nc(C)cc(C)n2)c2oc3ccccc3c2n1,?,21µM*,?,?,-9
COc1ccc(C2/C=C\CN(C(=O)OCC3c4ccccc4-c4ccccc43)CC(=O)N2Cc2cccc(F)c2)cc1 (centres undefined),-17%,23µM*,-7%,?,2
COc1ccccc1CN1CCN(Cc2ccc3ccccc3c2)CC1,-8%,?,-1%,?,-3
O=C(Nc1ccc2c(c1)OCO2)N1CCCC1,7%,11%,13%,-4%,-8
Clc1ccc(-c2cn3cc(Cl)ccc3n2)cc1,0%,-11%,-1%,-2%,11
Cn1nc(C(F)(F)F)c(C#N)c1N1CCN(c2ccccc2)CC1,-1%,15µM*,-18%,?,-17
COc1ccc(OC)c(NC(=O)C2CCCN2C(=O)C2CCC(C)CC2)c1 (centres undefined),3%,13µM*,1%,?,55
O=C(Cc1ccccc1)NCC(=O)OCc1cccc([N+](=O)[O-])c1,0%,13%,5%,-4%,31
COc1ccc(-c2nc3c4cnn(-c5ccccc5F)c4ncn3n2)cc1,/,-4%,/,9%,/
O=C(O)c1cccc(NC2=Nc3cccc4cccc2c34)c1,2%,-6%,-1%,7%,14
CCCNC(=O)C1(C)CCN(C(=O)Cc2ccc3ccccc3c2)C1 (centres undefined),12%,?,2%,?,0
CCOc1ccccc1CNCc1ccc(F)cc1,6%,?,-16%,-3%,-51*
CNc1ccc(/C=C2\C=Cc3ccccc32)cc1,/,-99%,/,?,/
CCCS(=O)(=O)n1nc(-c2ccc(Br)cc2)cc1N,6%,?,24%,-25%,-6
CN(c1ccccc1)S(=O)(=O)c1cccc(C(=O)NC2CCCC2)c1,0%,?,-4%,?,-2
Cn1c(=O)c2c(nc(CN3CCCCC3)n2Cc2c(F)cccc2Cl)n(C)c1=O,12%,23µM*,2%,?,12
COc1ccc(N(C(=O)COc2ccccc2OC)S(=O)(=O)c2ccc(C)cc2)cc1,-18%,-25%,-16%,-6%,37
COc1ccc2cc(CCNC(=O)c3cc4ccccc4o3)c(=O)[nH]c2c1,-2%,?,-3%,21µM*,-11
CC(C)C(=O)Nc1cccc(-c2nc3ncccc3o2)c1,1%,20%,2%,3%,0
COc1ccc(-c2cc3ccccc3n2CC(O)CN2CCCCC2)cc1 (centres undefined),-11%,-18%,-20%,-24%,-27
CCOc1ccccc1NC(=O)c1sc2nc(C)nc(N3CCOCC3)c2c1C,16%,?,10%,5%,15
CCCCCC(=O)N/N=C/c1ccc([N+](=O)[O-])o1,?,?,?,11µM*,21
